Source: PubChem BioAssay (NCATS)
Inconclusive results are not listed. Activity calls are given as the source filed them. Calls follow the shape of the dose curve; as a rule, active = well fitted activation curve with a large enough effect; inconclusive = small, poorly fitted or top-dose-only effect; inactive = flat fitted curve, though single readings scatter.

Test: Validation screen for small molecules that induce DNA re-replication in SW480 colon adenocarcinoma cells (AID 504364); also: 0% is about no effect
Conditions: DNA re-replication phenotype (high-content imaging); series mostly up to 46.1 µM; activity (re-replication induction): at the top concentration
Procedure, shortened: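 SW480 cells seeded at 250 per well were exposed to compound or DMSO for 48 hr at 37 C, 5% CO2, then stained with Hoechst for 40 min. DNA content per nucleus was imaged (405 nm ex, 500-530 nm em).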

SMILES | activity (re-replication induction) | Potency
C#CC(N)CCC(=O)O (stereo not given) | 1.33% (inactive) | 
COc1ccccc1N1CCN(CCCCNC(=O)c2ccc3ccccc3c2)CC1 | 21.7% (inactive) | 
CCSC(=N)N | -11.5% (inactive) | 
O=C(O)[C@H]1NCCC[C@H]1C(=O)O | -10.7% (inactive) | 
CC(C)NC[C@H](O)COc1ccc(CC(N)=O)cc1 |  | inactive
CCC(=O)N1CCN(C(=O)c2ccccc2)CC1 | -6.13% (inactive) | 
NC(=O)CNCCC(c1ccccc1)c1ccccc1 | -4.17% (inactive) | 
Nc1ncnc2c1ncn2C1CCCO1 (stereo not given) | -6.25% (inactive) | 
N=C(N)c1ccccc1 | 2.14% (inactive) | 
O=C(O)/C=C/c1ccc(O)c(O)c1 | -9.96% (inactive) | 
Cc1nc(N=Nc2ccc(C(=O)O)cc2)c(COP(=O)(O)O)c(C=O)c1O | -5.21% (inactive) | 
CC[N+](CC)(CC)CC(=O)Nc1c(C)cccc1C | -11.4% (inactive) | 
CCN1C(=O)C=CC1=O | -2.6% (inactive) | 
O=C(O)CCC(=O)N1CCCC1C(=O)O (stereo not given) | 2.19% (inactive) | 
O=C(O)C1CCNCC1 | -0.956% (inactive) | 
